Source: PubChem
Pf growth 48h – P. falciparum growth inhibition at 48 hours (one generation); P. falciparum luciferase growth in erythrocytes, 48 h; Potency, µM (titrated, usually from 28.7 µM), hits mostly inhibitors; 310,000 tested, 5.9% active
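Erythrocytes infected with P. falciparum carrying an integrated firefly luciferase reporter (2% hematocrit, 0.1% parasitemia final) were exposed to compounds in RPMI 1640 with 0.5% Albumax at 37 C, 5% CO2. Growth inhibition was scored as reduced luminescence.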
Sm TGR inh – blocks Schistosoma mansoni thioredoxin glutathione reductase; Q962Y6; purified TGR, DTNB reduction, TNB absorbance 405 nm; Potency, µM (highest dose often 114 µM), most hits filed as inhibitors; 360,000 tested, 3% active; AID 485364; note: nearly all actives have a fitted effect of over 60% in size
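TGR 20 nM + NADPH 100 uM (dispensed conc.), cpd preinc 15 min RT; start with NADPH (500 uM addition) then DTNB (15 mM addition). Kinetic TNB absorbance, 405 nm filter. Four-parameter Hill fit across titration.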
HCMV inh – inhibitors of human cytomegalovirus; activity change, negative = inhibition, % at 57.5 µM; AID 1259415; HFF cells, HCMV-luciferase reporter, 72 h; hits give low values; 410,000 tested, 4.5% active; in the data active = activity change below about -60%; inconclusive = no clear call, values can overlap the other calls; inactive = above about -39%
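After 16 h attachment at 37C, HFF cells received test compound and HCMV-luciferase (1 PFU/cell); reporter luminescence read 72 h later, data normalized against buffer-only and known inhibitor Salinomycin.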
HCV inhibitor – blocks hepatitis C virus | Huh7.5.1 HCVcc-Cre infection, luciferase reporter, 44 h | Potency, µM (highest dose often 41.8 µM), usual class: inhibitors | 340,000 tested, 3.4% active
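Reporter virus HCVcc-Cre (~0.5 moi) infects cells exposed to compound; seeding density 1,000 cells/well with 4 h settling beforehand. Luminescence, 15 sec read, taken 44 h post-infection following a 15 min RT substrate incubation.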
Pf growth 96h – P. falciparum growth inhibition at 96 hours; AID 504834; 320,000 tested, 6.9% active; P. falciparum luciferase reporter growth, 96 h; Potency, µM (doses to about 28.7 µM), actives largely listed as inhibitors
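Luminescence readout: decreased luciferase signal marks inhibited growth of reporter-expressing P. falciparum in infected red cells (2% hematocrit, 0.05% parasitemia final), exposed to compound two generations (96 h, 37 C, 5% CO2).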
SARS PLpro yeast – SARS-CoV PLP inhibition in yeast; AID 485353; Potency, µM (top dose mostly 32.9 µM), usual class: activators; 330,000 tested, 0.19% active; S. cerevisiae expressing SARS-CoV PLpro, growth rescue; calls by dose curve; note: nearly all actives have a fitted effect of over 55% in size
Hits are given with their value; n = inactive; u = inconclusive; x = no result shown; [ ] = remark or other dose. Hits are enriched below; roughly 15% of the tested compounds scored in any of these assays. Unless noted, calls come from the whole dose curve; as a rule, active = well fitted curve in the direction sought with a large enough effect; inconclusive = small, poorly fitted or top-dose-only effect, or another doubt; inactive = no such curve, though single readings can be large; an effect the other way counts as inactive or inconclusive.

SMILES	Pf growth 48h	Sm TGR inh	HCMV inh	HCV inhibitor	Pf growth 96h	SARS PLpro yeast
COc1ccccc1C(=O)N/C(=C\c1cn(S(=O)(=O)N(C)C)c2ccccc12)C(=O)N1CCCCC1	u	n	n	n	n	n
Cc1ccc(C(=O)NCc2ccco2)c(C)c1	n	u	n	n	11.7µM	n
C[C@H](NC(=O)C1CCN(C(=O)[C@H](Cc2ccccc2)NC(=O)OC(C)(C)C)CC1)C(=O)O	n[0.00184 µM]	n	n	n	n	n
COc1cccc(C(=O)N(c2ccc(OC)cc2OC)C2C=CS(=O)(=O)C2)c1 (centres undefined)	u	n	n	n	u	n
O=C(Nc1ccc(Cl)cc1)N1CCCN(Cc2ccccc2F)C1	x	n	n	10µM	u	n
CCCCCCn1c(O)c(C=NC2CCCCC2N)c(=O)[nH]c1=O (centres undefined)	n	n	x	n	6.6µM	n
CC(=O)Nc1ccc(S(=O)(=O)N/N=C/c2ccc(C)o2)cc1	n	n	n	n	n	n
O=C(NCc1ccccc1Cl)c1ccc(CSCc2cccc(F)c2)o1	x	n	n	x	x	x
CC(=O)Nc1cc(C(=O)NCc2ccc(C)cc2)ccc1Sc1ccc(C)cc1	x	n	n	x	x	x
COc1ccc(Cl)cc1Nc1cc(C)nc2ccccc12	x	x	-86.8	11.2µM	x	x
O=S(=O)(c1ccccc1)c1nc(Nc2cccc(O)c2)sc1Cl	n	u	-67	u	n	n
CCCN1CCC(NC(=O)CCc2nnc(Cc3cc(OC)ccc3OC)o2)CC1	n	n	n	n	n	n
Cc1ccc(C)c(CSc2nc3c([nH]c4ccccc43)c(=O)n2C)c1	x	n	n	x	x	x
Cc1nc(-c2cccc(NC(=O)c3cccc(S(=O)(=O)N4CCCC4)c3)c2)cs1	12µM	n	u	10µM	u	n
CCN1C(=O)[C@@H]2[C@@H](c3ccc(-c4ccccc4)cc3)N3CCC[C@@]3(C(=O)OC)[C@@H]2C1=O	x	x	n	n	x	n
O=C(COC(=O)c1c(F)cccc1F)Nc1cccc(S(=O)(=O)N2CCCCC2)c1	x	x	n	x	x	x
COC(=O)c1cn(-c2ccccc2)nc1-c1ccncc1	n	n	n	n	n	n
N#Cc1ccc(CN(Nc2ccccc2)c2ccccc2)cc1	x	x	n	x	x	x
Cc1ccc(O)c(-c2cc(C(F)(F)C(F)F)[nH]n2)c1	9.3µM	n	n	u	9.3µM	n
Cc1nc(-c2cccc(NC(=O)c3ccc(Cl)c(S(=O)(=O)N4CCCC4)c3)c2)cs1	x	x	n	x	x	x
CC(=O)N1CCN(S(=O)(=O)c2cccc(C(=O)Nc3nc4ccccc4[nH]3)c2)CC1	u	n	n	n	1.9µM	n
COc1ccc(C)cc1S(=O)(=O)n1c([N+](=O)[O-])cnc1C	n	n	n	n	u	n
COc1ccc(CN2CCN(Cc3ccc(Br)cc3)CC2)c(OC)c1OC	n	n	-68	13µM	n	n
CS(=O)(=O)N1CC(=O)N2[C@@H](CO)[C@H](c3ccc(Br)cc3)[C@@H]2C1	x	x	n	x	x	x
CCc1ccc(C2CC(=O)c3c([nH]c(C(=O)OCCOc4ccccc4)c3C)C2)cc1 (centres undefined)	x	n	-73	x	x	x
SMILES	Pf growth 48h	Sm TGR inh	HCMV inh	HCV inhibitor	Pf growth 96h	SARS PLpro yeast
FC(F)(F)c1cccc(N2CCC(N=CN3CCCCCC3)=N2)c1	u	u	u	u	u	n
O=C(Nc1ccc(F)cc1)C1CCN(c2ncnc3c2nc2n3CCCCC2)CC1	u	n	n	n	n	n
CCc1ccc(-n2nc(CO)c(C(=O)NCCc3ccccc3)n2)cc1	x	n	n	x	x	x
CN1C(=O)/C(=C\c2ccc(N3CCCCC3)o2)C(=O)NC1=S	n	u	n	n	n	n
Cc1c(Cl)cccc1NC(=S)NCc1ccccc1Cl	n	n	u	n	n	n
Cc1ccc(Nc2nc(-c3ccc(O)c(O)c3)cs2)nc1	u	5.6µM	n	u	u	n
O=C(O)c1cc(Cl)c2c(c1)[C@@H]1C=CC[C@@H]1[C@H](c1ccc(S(=O)(=O)N3CCOCC3)cc1)N2	n	14.1µM	x	u	n	n
Cc1cccc(-n2c(Cn3nc(C)c([N+](=O)[O-])c3C)n[nH]c2=S)c1	n	n	-98	n	u	n
NC(N)=NC(=O)c1nc(Cl)c(N)nc1N	3.8µM	n	n	u	u	n
COc1cc(OC)c2ccc(=O)oc2c1C(CCN1CCCC(C)C1)c1ccc(N(C)C)cc1 (centres undefined)	u	n	n	n	u	n
COc1ccccc1N1CCN(CC(O)c2ccccc2)CC1 (centres undefined)	n	n	n	n	n	n
CN(C)CCCN1c2ccccc2C(C)(C)c2ccccc21	u	x	x	x	17µM	x
CCN(Cc1ccccc1)C(c1ccc(C)cc1)c1nnnn1C(C)(C)C (centres undefined)	x	n	n	n	8.28µM	n
COc1ccc(NC(=O)C2CCCN2S(=O)(=O)c2ccc3c(c2)C(C)(C)C(=O)N3C)cc1 (centres undefined)	x	x	n	x	x	x
COc1cccc(C(=O)NCC(=O)N2CCN(c3ccc(C(F)(F)F)cn3)CC2)c1	u	n	u	u	n	n
CS(=O)(=O)c1ccc(Cl)c(NC(=O)COC(=O)CNC(=O)c2cccs2)c1	n	n	n	n	n	n
O=C(CN1CCCCCCC1)N/N=C/c1ccc([N+](=O)[O-])o1	u	14µM	u	u	n	n
O=C(NC(=S)Nc1cccc([N+](=O)[O-])c1)c1ccco1	n	n	n	n	8.3µM	n
CCOC(=O)c1ccc(N2C(=O)c3[nH]nc(-c4ccc(C)cc4)c3C2c2ccc(O)c(OCC)c2)cc1 (centres undefined)	x	n	-101	x	x	x
COC(=O)CNC(c1ccccc1)c1cc(Br)ccc1NC(=O)c1cc(OC)c(OC)c(OC)c1 (centres undefined)	x	n	n	x	x	x
c1ccc(-c2nc(-n3ccnc3)nc(-n3ccnc3)n2)cc1	8.3µM	n	u	u	2.3µM	n
Cn1ncc(Cl)c1C(=O)N1CCN(S(=O)(=O)c2ccc(Cl)s2)CC1	n	u	n	n	n	n
COc1ccc(OC)c(/C=C/C(=O)N2CCN(S(=O)(=O)c3ccc(C)cc3C)CC2)c1	11.7µM	n	n	u	13.1µM	n
Cc1ccc(S(=O)(=O)Nc2ccc(-c3ccc(N4CCCCCC4)nn3)cc2)c(C)c1	x	n	n	x	x	x
CN(Cc1ccccc1)S(=O)(=O)c1ccc(NC(=S)NC(=O)C2CCCCC2)cc1	u	n	n	10µM	n	n
O=C(Nc1nc2c(F)cccc2s1)c1ccc(S(=O)(=O)N2CCCc3ccccc32)cc1	x	n	n	x	x	x
O=C(NCCN1CCC2(CC1)C(=O)NCN2c1cccc(F)c1)c1ccc2ccccc2c1	x	x	-101	x	x	x
